ALR inh – blocks human ALR sulfhydryl oxidase activity; purified ALR, DTT oxidation, H2O2 HRP-luminol luminescence; inhibition, % (concentration not given with the values); hit rate 3.8% among 290,000; P55789;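 active = mean replicate inhibition above about 79%, with every replicate also reaching it, limit read from the data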
CHT inh – human CHT choline transport inhibition; CHT-expressing cells, membrane potential dye, choline response; stronger effect = lower value; Q9GZV3; hit rate 0.86% among 310,000; B-score at 10 µM; AID 488975;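 active = B-score over 3 SD under the library average, and starting fluorescence ratio not unusually high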;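 note: choline stimulus applied at its EC90 after an EC20 pre-addition; B-score computed on integrated fluorescence ratio after choline addition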
AI-2 QS modul – modulates the Vibrio harveyi AI-2 quorum sensing system; Vibrio harveyi JMH597 AI-2 luminescence/OD600 ratio, 9 h; stronger effect = lower value; strain lacks LuxN and CqsS sensors; 0 = neutral-control median; activity change, % at 7.5 µM; hit rate 0.4% among 300,000; AID 2094; in the data active = activity change below about -75%, passing the limit was not always enough;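 note: luminescence divided by OD600 gain over 9 h not by final OD600 alone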
PREPL inhibitor – inhibitors of human prolyl oligopeptidase-like enzyme PREPL; hit rate 0.68% among 320,000; Q4J6C6; recombinant PREPL, fluorescence polarization activity-based probe; inhibition, % at 5.96 µM; in the data active = inhibition above about 43%;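 note: 0% = enzyme with DMSO and 100% = wells lacking enzyme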
Target sequence (Q4J6C6 whole entry, looked up): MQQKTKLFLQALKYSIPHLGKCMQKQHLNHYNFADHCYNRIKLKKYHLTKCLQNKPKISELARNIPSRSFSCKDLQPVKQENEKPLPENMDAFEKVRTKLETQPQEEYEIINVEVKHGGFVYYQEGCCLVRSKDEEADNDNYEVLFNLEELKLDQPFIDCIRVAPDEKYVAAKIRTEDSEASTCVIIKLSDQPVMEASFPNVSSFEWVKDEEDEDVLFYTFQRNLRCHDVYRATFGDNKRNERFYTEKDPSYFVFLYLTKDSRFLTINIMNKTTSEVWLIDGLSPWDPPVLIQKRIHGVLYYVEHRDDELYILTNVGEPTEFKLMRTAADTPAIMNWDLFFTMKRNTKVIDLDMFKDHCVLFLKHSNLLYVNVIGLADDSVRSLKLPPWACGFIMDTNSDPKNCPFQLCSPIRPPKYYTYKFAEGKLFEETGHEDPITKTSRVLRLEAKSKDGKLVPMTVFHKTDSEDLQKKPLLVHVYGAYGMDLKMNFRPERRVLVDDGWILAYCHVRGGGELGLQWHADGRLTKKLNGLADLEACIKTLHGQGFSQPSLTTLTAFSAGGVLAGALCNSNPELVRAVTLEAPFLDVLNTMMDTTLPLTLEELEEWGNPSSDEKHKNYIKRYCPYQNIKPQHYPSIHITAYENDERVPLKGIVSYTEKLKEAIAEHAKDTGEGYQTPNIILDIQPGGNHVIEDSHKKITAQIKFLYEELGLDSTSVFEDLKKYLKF
CHT PAM – human CHT allosteric activation | AID 488977 | hit rate 0.49% among 310,000 | B-score at 10 µM | CHT-expressing cells, membrane potential dye, choline EC20; stronger effect = higher value; LV-AA mutant CHT in HEK293 cells;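 active = initial fluorescence not abnormally high and integrated response B-score, plate-corrected, over 3 SD above library mean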
* = called active by the depositor; i = inactive; · = no result shown; + = active, no number. Shown are actives, neighbours in structure and some others; about 5% of the full set was active somewhere.

SMILES	ALR inh	CHT inh	AI-2 QS modul	PREPL inhibitor	CHT PAM
CCN(CC)c1ccc2c(-c3ccc(S(=O)(=O)O)cc3S(=O)(=O)[O-])c3ccc(=[N+](CC)CC)cc-3oc2c1	-8.4	i	24.7	+	i
COc1ccc(OC)c(S(=O)(=O)N(C)CC(=O)Nc2ccc3c(c2)OCO3)c1	-14.4	i	19.7	-0.5	i
Cc1[nH]n(-c2ccccc2)c(=O)c1/C=N/c1nn[nH]n1	-30.6	i	16.8	0.1	i
CC(C)(C)C(=O)NC(=S)Nc1ccccc1N1CCCC1	98.4*	i	5.0	2.0	i
O=C(Nc1cccc(Cl)c1N1CCOCC1)c1cccs1	90.8*	i	22.8	10.8	i
CCc1nnc(NC(=O)C2CCCN2C(=O)Nc2ccc(C)cc2)s1 (centres undefined)	-2.5	i	16.8	-12.5	i
CN(C)S(=O)(=O)N(CC(=O)N1CCN(Cc2ccccc2)CC1)c1ccccc1	·	i	4.0	-5.7	i
CC(C)Cn1nc(NS(=O)(=O)c2ccccc2)c2cc3ccccc3nc21	-5.7	i	12.7	-10.1	i
N#C/C(=C\c1ccc(Cl)cc1)c1nc2ncccc2[nH]1	·	i	9.9	26.4	i
COc1ccc(-c2nc(CN3CCN(Cc4cccc(Cl)c4)CC3)c(C)o2)cc1	-1.9	i	1.1	-17.1	i
COc1nc(Nc2ccc(O)cc2)nc(OC(C(F)(F)F)C(F)(F)F)n1	99.0*	i	3.7	9.1	i
Cc1scc(C(=O)N/N=C/c2ccc([N+](=O)[O-])o2)c1C	-25.6	i	-90.9*	17.4	i
O=C(NC(=S)N1CCN(c2ccc(O)cc2)CC1)c1cccs1	98.9*	i	62.7	11.9	i
O=S(=O)(Nc1cccnc1)c1cccc(Cl)c1	33.7	i	18.5	0.3	i
C/C(=N\Nc1ccc([N+](=O)[O-])cc1)c1ccc(C#N)cc1	·	i	25.3	6.2	i
Cc1ccc(NC(=O)c2ccc(OC(=O)c3ccco3)cc2)cc1	4.4	i	21.0	8.4	i
CCOC(=O)Cc1cc(=O)n(-c2nc3ccccc3s2)[nH]1	97.6*	i	58.1	6.5	i
O=C(NC1CCCCC1)C(c1ccc(O)c(O)c1)N(C(=O)Cn1nnc2ccccc21)c1cccc(O)c1 (centres undefined)	27.9	i	8.7	12.4	i
NC(=S)N/N=C/c1cn(-c2ccccc2)nc1-c1cccnc1	-2.1	i	-1.4	5.1	i
COc1ccc(CCNC(=O)C2CCCN2S(=O)(=O)c2cccc3nsnc23)cc1OC (centres undefined)	-3.2	i	19.1	3.6	i
CCc1c(C)sc(NC(=O)c2ccco2)c1C(=O)N1CCCCC1	80.7*	i	20.5	5.6	i
COc1ccc(NC(=O)c2sc3nc(N4CCOCC4)c4c(c3c2N)CC(C)(C)OC4)c(OC)c1	-1.8	i	15.6	0.8	i
Cc1sc2ncn(CC(=O)N3CCCCC3)c(=O)c2c1C	-0.2	i	17.5	0.6	i
O=P(c1ccccc1)(c1ccccc1)C(O)c1ccccn1 (centres undefined)	-1.6	i	22.0	8.5	i
Cc1ccc2c(=O)cc(C(=O)NC3CCS(=O)(=O)C3)oc2c1C (centres undefined)	98.2*	i	18.5	3.8	i
SMILES	ALR inh	CHT inh	AI-2 QS modul	PREPL inhibitor	CHT PAM
COc1ccc(CC(=O)OCC(=O)Nc2ccc(C(=O)Nc3ccc(OC)cc3)cc2)cc1	9.9	i	27.0	-3.8	i
Clc1nc(-c2cccnc2)nc2scc(-c3ccccc3)c12	96.7*	i	11.0	-8.4	i
N#Cc1nc(-c2ccccc2F)oc1NCc1cccc2c1OCO2	8.7	i	-87.0*	2.7	i
COc1ccccc1OCC(=O)N1CCCC(Nc2ccc(C)c(C)c2)C1 (centres undefined)	98.0*	i	38.4	12.2	i
Cc1ccc(NC(=O)COc2coc(CN3CCc4ccccc43)cc2=O)cc1Cl	·	i	14.7	-0.1	i
CCC(=O)N1CCc2cc(S(=O)(=O)CCC(=O)Nc3nc(C)cs3)ccc21	98.6*	i	-9.1	0.3	i

Screening results deposited in PubChem by several laboratories.
